From PubChem
Rows were chosen to be rich in hits. Some 9.2% of all compounds tested hit in one or more screens of this group.
SMN2 splice enh = enhancers of SMN2 splice variant expression | HEK293 SMN2-luciferase splicing reporter, luminescence, 30-36 h | Potency, µM (doses to about 46.1 µM), inactives show at the top dose activity change, positive = activation, actives largely listed as activators | hit rate 2.8% among 210,000; note: % of control where 0% means no effect; nearly all actives have a fitted effect of over 55% in size
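HEK293 cells carry an SMN2 minigene-luciferase reporter in which exon 7 inclusion puts luciferase in frame. Cells were seeded at 2000 cells/well, attached for 10-12 hours, then exposed to compounds for 30-36 hours at 37C before ONE-Glo luminescence.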
NPC1 promoter act = NPC1 promoter activation | Potency, µM (doses to about 9.22 µM), for inactives: top-dose activation, hits mostly activators | Huh7 NPC1 promoter luciferase reporter, 24 h | AID 485313 | hit rate 2.4% among 320,000; note: % of control where 0% means no effect; nearly all actives have a fitted effect of over 60% in size
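Quantitative HTS used a cell-based reporter: Huh7 cells stably bearing the NPC1 promoter upstream of luciferase were treated with compounds for 24 h, and promoter activation was read as luminescence.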
ELG1 repair inh = ELG1-dependent DNA repair inhibition. Potency, µM (doses to about 46.1 µM), for inactives: at the top dose activity change, negative = inhibition, most hits filed as inhibitors. HEK293T ELG1-luciferase reporter, luminescence, 16 h; DNA damage induced by 5-fluorouridine. hit rate 2.3% among 330,000. AID 504467; note: % is set by controls: 0 for no effect and ±100 for the full control effect; nearly all actives have a fitted effect of over 55% in size
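HEK293T cells expressing luciferase-tagged ELG1 (2,000/well) received 5-Fluorouridine plus compound or DMSO for 16 hr at 37 °C. Luciferase was read by ONE-Glo luminescence after 30 min at room temperature.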
ELG1 genotoxic = inducers of genotoxicity in HEK293T ELG1-luciferase cells. HEK293T ELG1-luciferase reporter, luminescence, 16 h. Potency, µM (doses to about 46 µM), for inactives: at the top dose activity change, positive = activation, actives largely listed as activators. hit rate 1.3% among 330,000. AID 504466; note: % of control where 0% means no effect; nearly all actives have a fitted effect of over 60% in size
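Quantitative HTS format in 1536-well plates. HEK293T ELG1-luciferase reporter cells receive test compound and are incubated 16 hr at 37 °C, 5% CO2; ONE-Glo added, 30 min room temperature, then luminescence read.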
FLuc counter = counter-screen for miR-21 project: firefly luciferase inhibitors or activators. P08659. purified FLuc, Km substrates, luminescence inhibition. Potency, µM (top dose mostly 57.5 µM), for inactives: top-dose activity change, negative = inhibition, actives largely listed as inhibitors. hit rate 6.9% among 360,000. AID 588342;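 note: plate controls were vehicle for no effect and reference inhibitor for full effect; nearly all actives have a fitted effect of over 55% in size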
Target sequence (P08659 whole entry, looked up): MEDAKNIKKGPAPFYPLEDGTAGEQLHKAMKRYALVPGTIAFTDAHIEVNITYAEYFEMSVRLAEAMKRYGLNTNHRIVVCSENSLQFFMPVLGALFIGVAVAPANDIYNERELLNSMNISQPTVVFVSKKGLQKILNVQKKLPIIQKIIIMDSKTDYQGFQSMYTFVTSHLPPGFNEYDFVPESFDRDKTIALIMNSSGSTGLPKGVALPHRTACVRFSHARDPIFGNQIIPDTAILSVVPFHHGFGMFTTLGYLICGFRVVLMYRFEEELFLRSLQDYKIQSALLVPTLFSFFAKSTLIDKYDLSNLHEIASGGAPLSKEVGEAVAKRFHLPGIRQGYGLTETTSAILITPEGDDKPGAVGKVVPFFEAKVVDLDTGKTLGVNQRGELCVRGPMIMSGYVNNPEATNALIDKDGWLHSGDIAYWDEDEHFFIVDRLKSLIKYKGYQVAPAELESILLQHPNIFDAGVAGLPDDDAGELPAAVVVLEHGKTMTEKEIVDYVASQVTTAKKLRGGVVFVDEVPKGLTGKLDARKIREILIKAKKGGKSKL
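Purified P. pyralis luciferase (10nM final) with 10uM D-luciferin and 10uM ATP (Km levels) in 50mM Tris acetate pH 7.5, 10mM Mg acetate, 0.01% Tween-20, 0.05% BSA; qHTS 6-point titration, ~60 µM downward; luminescence read.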
Rab9 prom act = activates the Rab9 promoter. hit rate 2.8% among 320,000. Huh7 Rab9 promoter-luciferase reporter, luminescence, 24 h. Potency, µM (top dose mostly 9.22 µM), for inactives: at the highest dose activation, negative = inhibition, usual class: activators; note: % of control where 0% means no effect; nearly all actives have a fitted effect of over 60% in size
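Luciferase signal after 10 min detection reagent at ambient indicates Rab9 promoter upregulation; stably transfected Huh7 cells were treated 24 h with compound in DMSO at 37 °C, 5% CO2.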
Numbers without * were called inactive; ? = inconclusive; . = no result given; [ ] = dose if it differs, or a comment. Calls come from the whole dose curve; as a rule, active = well fitted curve in the direction sought with a large enough effect; inconclusive = small, poorly fitted or top-dose-only effect, or another doubt; inactive = no such curve, though single readings can be large; an effect the other way counts as inactive or inconclusive. Potency is the fitted concentration of half-maximal effect.

SMILES | SMN2 splice enh | NPC1 promoter act | ELG1 repair inh | ELG1 genotoxic | FLuc counter | Rab9 prom act
CSc1ccccc1OCc1cc(C(=O)NCCc2ccco2)no1 | . | 30% | ? | 17% | 7% | ?
C=CCNC(=O)c1cc(-c2ccc(Br)cc2)on1 | 11µM* | 1.3µM* | ? | ? | ? | 0.79µM*
O=C(/C=C/c1ccc(Cl)cc1)Nc1ccc(N2CCCCC2)cc1 | -10% | 3% | 6% | 1% | -3% | -13%
O=[N+]([O-])c1ccc2nc(-[n+]3c(-c4ccccc4)cc(-c4ccccc4)cc3-c3ccccc3)[nH]c2c1 | -43% | -2% | 23µM* | -11% | -1% | 4%
Cc1ccc2c(c1)CC[C@H]1CC(=O)CC[C@@]21C | -5% | . | . | . | . | .
COc1cccc(C(=O)OCC(=O)NCCc2ccccc2)c1OC | 2% | -3% | ? | 0% | -4% | -4%
CCOC(=O)c1[nH]c2ccc(OC)cc2c1NC(=O)c1cccc(OC)c1 | -2% | 0% | 13µM* | -3% | -10% | 5%
CN(C(=O)/C=C/c1ccco1)c1ccccc1C(=O)O | . | -3% | 8% | 0% | -6% | -9%
C[C@H]1CCCC=CC2C[C@H](OC(=O)CN(C)C)C[C@@H]2[C@@H](O)/C=C\C(=O)O1 (some centres not stated) | -37%[9.22 µM] | . | . | . | . | .
CCN1CCN(Cc2ccc(NC(=O)c3cc(NC(=O)c4ccc5n[nH]nc5c4)cc(OC)c3)cc2C(F)(F)F)CC1 | . | -7% | 4% | 3% | 2.7µM* | -3%
CS(=O)(=O)c1nsc2nc(=O)c(/C=C3\C=Nc4ccccc43)c(N)n12 | 3% | -1% | -4% | 4% | 15µM* | 1%
CC(=O)N[C@H](Cc1c[nH]c2ccccc12)C(N)=O | -8% | . | . | . | . | .
CCc1cc2c(=O)[nH]c(-c3ccccn3)nc2s1 | 10µM* | 4.5µM* | ? | ? | 6µM* | ?
Cc1ccc(OCCC(=O)N2CCN(c3ccc(O)cc3)CC2)cc1 | . | 28% | 7.3µM* | 6% | -3% | 14%
Cc1ccc(S(=O)(=O)/N=C(/Nc2ccc([N+](=O)[O-])cc2[N+](=O)[O-])c2ccccc2)cc1 | . | . | 23µM* | -8% | . | .
O=c1ccc2cc(S(=O)(=O)Nc3ccc(OC(F)(F)F)cc3)ccc2[nH]1 | . | . | . | . | -10% | .
CCCCCCNc1nc2c(c(=O)n(C)c(=O)n2C)n1Cc1cccc(C)c1 | . | . | . | . | -5% | .
CCOC(=O)c1sc(=NC(=O)COc2ccccc2)n(C)c1C | ? | ? | ? | ? | ? | 3.2µM*
CCCC(=O)c1ccc(N2CCN(C(=O)OCC)CC2)c(F)c1 | -11% | 0% | -14% | 1% | -12% | 12%
CN(C)c1ncnc2c1ncn2C1OC(CO)C(O)C1O (configuration not stated) | 5.6µM* | -11% | ? | 9% | 0% | -3%
Cc1cn([C@@H]2C[C@H](N=[N+]=N)[C@H](CO)O2)c(=O)[nH]c1=O | 4%[20.6 µM] | . | . | . | . | .
COc1ccc(NC(=O)c2c(N)no[n+]2[O-])c(OC)c1 | -11% | 1% | ? | 3% | -2% | 9%
c1csc(-c2ccc3ccccc3n2)c1 | 21% | ? | ? | ? | 7.6µM* | ?
CCOC(=O)C1CCN(c2nc3cc(OC)ccc3cc2C#N)CC1 | -14% | -3% | ? | -3% | -2% | -10%
CN(Cc1cccs1)C(=O)CCCc1c[nH]c2ccccc12 | ? | 23% | ? | ? | 27µM* | 3.2µM*
SMILES | SMN2 splice enh | NPC1 promoter act | ELG1 repair inh | ELG1 genotoxic | FLuc counter | Rab9 prom act
CCn1cc(Br)c(C(=O)Nc2ccc(OC)cc2)n1 | 14µM* | ? | ? | ? | 15µM* | 29%
Cc1csc(N(C(=O)c2cccc(S(=O)(=O)N(C)C)c2)c2ccccc2)n1 | -12% | 10% | 15µM* | -20% | -11% | 7%
CC(C)CC(=O)n1nc(-c2ccco2)nc1NCc1ccc(Cl)cc1 | 2% | . | . | . | 3% | .
COc1ccc(OC)c(NC(=O)c2csc(Cl)c2OC)c1 | . | 2% | 5% | 3% | 15µM* | -2%
O=[N+]([O-])c1cccc(/C=N/Nc2nc(N3CCOCC3)nc(N3CCOCC3)n2)c1 | 5% | -3% | ? | -8% | -1% | 1%
COc1cccc(C(=O)Oc2ccccc2/C=C\C(=O)c2cc3ccccc3o2)c1 | -103% | 2.8µM* | ? | 16% | ? | ?
CSc1ccc(CCNC(=O)CCCn2nc(C)c3sc4ccccc4c3c2=O)cc1 | . | . | . | . | -17% | .
O=C(CN1C(=O)NC2(CCCCC2)C1=O)Nc1cc(C(F)(F)F)ccc1N1CCOCC1 | . | 1% | -25% | 2% | 0% | -6%
CN(CC(=O)Nc1ccccc1Cl)C(=O)c1cccc(S(=O)(=O)N2CCN(c3ccc(F)cc3)CC2)c1 | . | 1.4µM* | ? | 1.8µM* | 3.4µM* | 2.2µM*
COc1cc(NC(=O)c2cccc3c2C(=O)N(Cc2cccnc2)C3)cc(OC)c1OC | ? | -6% | 9.2µM* | 0% | 1% | -8%
C/C(=N\NC(=O)CCC(=O)NCc1ccccc1)c1ccc([N+](=O)[O-])cc1 | . | . | -5% | 2% | . | .
CS(=O)(=O)N1CCCC(C(=O)Nc2ccc(F)c(F)c2)C1 (configuration not stated) | . | -10% | 5% | -1% | . | -3%
COc1cccc2c1OCC/C2=N\NC(=O)COc1ccccc1C | 17% | 9% | 1% | 9% | 6.7µM* | 1%
Cn1c(-c2ccc(CN3CCCCC3)o2)nc2ccccc21 | 13µM* | ? | ? | ? | 15µM* | ?
